In PubChem BioAssay (EPA / NIEHS):
Inconclusive results are not listed. Activity calls are given as the source filed them. How the source made its calls: active means hit-call score of the fitted dose curve at least 0.9, where 1 is the maximum; inconclusive means response in the unintended direction; inactive means score below 0.9.

test: Tanguay_ZF_120hpf_SWIM_legacy: (Legacy) Oregon State University Tanguay Lab 120 Hour Post-fertilization zebrafish Assay for Swim Bladder Malformation (AID 2283654);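 further: swim bladder malformation in each larva scored yes or no under brightfield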
Procedure: Tanguay_ZF_120hpf_legacy is a whole embryo, multiplexed endpoint assay using zebrafish larvae exposed for 120 hours post fertilization on a 96-well plate.Tanguay_ZF_120hpf_SWIM_legacy is one of one assay component(s) measured or calculated from the Tanguay_ZF_120hpf_legacy assay. It is designed to make measurements of zebrafish development as detected with brightfield microscopy of developing zebrafish embryos.Data from the assay component Tanguay_ZF_120hpf_SWIM_legacy was analyzed into 1 assay endpoints. This assay endpoint, Tanguay_ZF_120hpf_SWIM_legacy, was analyzed in the positive analysis fitting direction relative to DMSO as the negative control and baseline of activity. Using a type of morphology reporter, gain-of-signal activity can be used to understand changes in developmentals as they relate to the whole embryo. To generalize the intended target to other relatable targets, this assay endpoint is annotated to the zebrafish development intended target family, where the subfamily is swim bladder morphogenesis.
Zebrafish husbandry: Tropical 5D wild-type adult zebrafish were housed in at an approximate density of 1000 per 100 gallon tank at the Sinnhuber Aquatic Research Laboratory, Oregon State University, Corvallis, OR. Each tank was kept at standard laboratory conditions of 28C on a 14-h light/10-h dark photoperiod in fish water consisting of reverse osmosis water supplemented with a commercially available salt (Instant Ocean). Spawning funnels were placed into the tanks the night prior, and embryos were collected and staged. To increase bioavailability, the chorion was enzymatically removed using pronase (63.6mg/ml, >/= 3.5U/mg, Sigma-Aldrich: P5147) at 4 hours post fertilization (hpf) using a custom automated dechorionator.Chemical exposures: Six hpf dechorionated embryos were placed 1 embryo per well in a 96-well plate prefilled with 90 ul of EM using automated embryo placement systems (AEPS). Ten microliters of each row of dilution plate 2 was added to 2 exposure plates. The final DMSO concentration used was 0.64% (vol/vol). Thirty-two embryos were also exposed to 5uM trimethyltin chloride (positive control). Plates were sealed to prevent evaporation and foil covered to reduce light exposure and kept in a 28C incubator. Embryos were statically exposed until 120 hpf. At 24 hpf, embryos were assessed for photomotor response using a custom photomotor response analysis tool (PRAT) and for developmental toxicity endpoints (MO24: mortality at 24 hpf, DP: developmental progression, SM: spontaneous movement, and NC: notochord distortion). At 120 hpf, locomotor activity was measured using Viewpoint Zebralab and assessed for 18 endpoints. Zebrafish acquisition and analysis program (ZAAP), a custom program designed to inventory, acquire, and manage zebrafish data, was used to collect developmental endpoints as either present or absent (i.e., binary responses were recorded). If mortality occurred for an embryo (at either 24 or 120 hpf), the non-mortality endpoints were not measured.

Question: Which outcome does the source give for `CCCC(=O)OCC` here?
Answer: inactive

Question: With `Nc1cccc(N)c1` as the compound, how does the outcome read?
Answer: inactive

Question: With `O=C1CCC(N2C(=O)c3ccccc3C2=O)C(=O)N1` (stereo not given) as the compound, how does the outcome read?
Answer: inactive

Question: For `CCCCC(CC)COC(=O)c1ccc(C(=O)OCC(CC)CCCC)cc1` (stereo not given), which outcome is on record?
Answer: inactive

Question: For `CCCN(C1CCN(C(=O)C2CCNCC2)CC1)[C@@H]1CCc2ccc(OC)cc2C1`, which outcome is on record?
Answer: inactive

Question: With `Cc1c(-c2cccnc2)c2ccccc2n1CCCCC(=O)O` as the compound, how does the outcome read?
Answer: inactive

Question: Which outcome does the source give for `COCCOc1cc2cc(C(=O)NC3CCN(C(C)C)CC3)n(CC(=O)Nc3ccc(Cl)cn3)c2cn1` here?
Answer: inactive

Question: Which outcome does the source give for `Oc1ccc2c(c1)-c1ccccc1C2` here?
Answer: inactive

Question: With `Nc1nc2ncc(CNc3ccc(C(=O)N[C@@H](CCC(=O)O)C(=O)O)cc3)nc2c(=O)[nH]1` as the compound, how does the outcome read?
Answer: inactive

Question: With `O=C(O)CCN(C1(C(=O)NO)CCCC1)S(=O)(=O)c1ccc(Oc2ccc(F)cc2)cc1` as the compound, how does the outcome read?
Answer: inactive

Question: For `Nc1ccc(Nc2ccccc2)cc1`, which AC50 is on record?
Answer: 45.6 µM (active)

Question: Which outcome does the source give for `CCc1cc(SCc2sc(-c3ccc(C(F)(F)F)cc3)nc2CN2CCN(c3ccc(OC)cc3)CC2)ccc1OCC(=O)O` here?
Answer: inactive

Question: With `CCCCCCc1ccc(O)cc1O` as the compound, how does the outcome read?
Answer: inactive

Question: For `CC(C)(O)c1coc(S(=O)(=O)NC(=O)Nc2c3c(cc4c2CCC4)CCC3)c1`, which outcome is on record?
Answer: inactive

Question: For `O=c1n(CC2CO2)c(=O)n(CC2CO2)c(=O)n1CC1CO1` (stereo not given), which outcome is on record?
Answer: inactive

Question: Which outcome does the source give for `O=C1CCCCCN1` here?
Answer: inactive

Question: With `CC[C@H]1CC[C@H](NCc2cc3c(cc2OC)[C@H]2C[C@H]2C(=O)N3C)[C@H](c2ccccc2)N1` as the compound, how does the outcome read?
Answer: inactive

Question: For `CC1(C)C(=O)N(Br)C(=O)N1Br`, which outcome is on record?
Answer: inactive

Question: For `CC(C)CCCCCCCOC(=O)CCCCC(=O)OCCCCCCCC(C)C`, which outcome is on record?
Answer: inactive

Question: For `CNCc1ccc(NC(=O)c2c[nH]c3c2C(=O)CCC3)cc1`, which outcome is on record?
Answer: inactive

Question: For `CC(C)=CCC/C(C)=C/CO`, which outcome is on record?
Answer: inactive

Question: For `CC[C@H](C)C(=O)O[C@H]1C[C@@H](C)C=C2C=C[C@H](C)[C@H](CC[C@@H]3C[C@@H](O)CC(=O)O3)[C@H]21`, which outcome is on record?
Answer: inactive

Question: For `O=C1OC(=O)C2C3C=CC(C3)C12` (stereo not given), which outcome is on record?
Answer: inactive

Question: For `O=C(O)c1cccc(Oc2ccccc2)c1`, which outcome is on record?
Answer: inactive

Question: With `CCOCCO` as the compound, how does the outcome read?
Answer: inactive

Question: With `CCOC(=O)CC(CC(=O)OCC)(OC(C)=O)C(=O)OCC` as the compound, how does the outcome read?
Answer: inactive

Question: For `CCCCCCCCO`, which outcome is on record?
Answer: inactive

Question: For `C1=CCCC=CCCC=CCC1`, which outcome is on record?
Answer: inactive

Question: With `Cc1ccc(N)cc1O` as the compound, how does the outcome read?
Answer: inactive

Question: Which outcome does the source give for `CC1=CC(=O)CC(C)(C)C1` here?
Answer: inactive

Question: Which outcome does the source give for `O=C(OC[C@H]1O[C@@H](OC(=O)c2cc(O)c(O)c(OC(=O)c3cc(O)c(O)c(O)c3)c2)[C@H](OC(=O)c2cc(O)c(O)c(OC(=O)c3cc(O)c(O)c(O)c3)c2)[C@@H](OC(=O)c2cc(O)c(O)c(OC(=O)c3cc(O)c(O)c(O)c3)c2)[C@@H]1OC(=O)c1cc(O)c(O)c(OC(=O)c2cc(O)c(O)c(O)c2)c1)c1cc(O)c(O)c(OC(=O)c2cc(O)c(O)c(O)c2)c1` here?
Answer: inactive

Question: With `CCn1nc(Cc2ccccc2)cc1C1CCN(C[C@H]2C[C@H](N(C)[C@@H](C(=O)O)C(C)C)C[C@@H]2c2cccc(F)c2)CC1` as the compound, how does the outcome read?
Answer: inactive

Question: With `COC(=O)c1ccccc1O` as the compound, how does the outcome read?
Answer: inactive

Question: With `CNS(=O)(=O)c1cc(C(=O)N2CCC(CCN3C4CCC3CC(n3c(C)nc5ccccc53)C4)(c3cccc(F)c3)CC2)c(Cl)cc1F` (stereo not given) as the compound, how does the outcome read?
Answer: inactive

Question: For `CCC(C)(C)C(=O)O[C@H]1C[C@@H](C)C=C2C=C[C@H](C)[C@H](CC[C@@H]3C[C@@H](O)CC(=O)O3)[C@H]21`, which outcome is on record?
Answer: inactive

Question: For `Fc1ccccc1[C@@H](F)COC1CCC(Nc2ncnc3[nH]ncc23)CC1` (stereo not given in full), which outcome is on record?
Answer: inactive

Question: For `Cc1ccc(S(=O)(=O)O)cc1C`, which outcome is on record?
Answer: inactive

Question: For `COC(=O)CC(=O)OC`, which outcome is on record?
Answer: inactive

Question: With `O=C(O)CC(O)C(=O)O` (stereo not given) as the compound, how does the outcome read?
Answer: inactive

Question: With `CCNc1ccccc1` as the compound, how does the outcome read?
Answer: inactive
